# The entries come from a sample that favours hits as a whole.
# Pyk2 oligo antag – Pyk2 (human) oligomerization antagonism | Q14289 | Q293 cells, Pyk2 FERM NanoBiT luminescence; stronger effect = lower value | z-score (the deposit names both 25 µM and 10 µM) | 0.83% of 99,000 active | AID 1347419;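 active = Z-score of -3 or lower, scaled per plate to the spread of control and sample wells; inactive = z-score above -3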;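 also: negative z-score means lost luminescence so less FERM oligomerization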
# CD11b adhes inh – blocks human CD11b/CD18 adhesion to fibrinogen; P05107+P11215; 0.54% of 93,000 active; inhibition, % at 10 µM; AID 1497; K562 CD11b/CD18 adhesion to fibrinogen, ATPlite luminescence; Mn2+ added to activate the integrin;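 active = primary inhibition of 50% or more at 10 µM, then 40% or more on retest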
# FAK blocker – FAK (human) kinase inhibition. AID 727. inhibition, %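 (tested at 7 µM)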. biochemical FAK kinase activity assay. 0.84% of 97,000 active; in the data active = inhibition above about 19%
# DAT uptake mod – changed human dopamine transporter uptake under cocaine IC80. LLC-PK1 hDAT cells, [14C]-dopamine uptake with cocaine IC80; actives deviate in either direction. 1.3% of 110,000 active. Q01959. AID 449768. B-score at 10 µM;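 active = Z score or B-score, a plate-position-corrected score, falls beyond the plate's 99.7% confidence bounds, in either direction; inactive = both scores lie inside the 99.7% bounds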
# Target sequence (Q01959 whole entry, looked up): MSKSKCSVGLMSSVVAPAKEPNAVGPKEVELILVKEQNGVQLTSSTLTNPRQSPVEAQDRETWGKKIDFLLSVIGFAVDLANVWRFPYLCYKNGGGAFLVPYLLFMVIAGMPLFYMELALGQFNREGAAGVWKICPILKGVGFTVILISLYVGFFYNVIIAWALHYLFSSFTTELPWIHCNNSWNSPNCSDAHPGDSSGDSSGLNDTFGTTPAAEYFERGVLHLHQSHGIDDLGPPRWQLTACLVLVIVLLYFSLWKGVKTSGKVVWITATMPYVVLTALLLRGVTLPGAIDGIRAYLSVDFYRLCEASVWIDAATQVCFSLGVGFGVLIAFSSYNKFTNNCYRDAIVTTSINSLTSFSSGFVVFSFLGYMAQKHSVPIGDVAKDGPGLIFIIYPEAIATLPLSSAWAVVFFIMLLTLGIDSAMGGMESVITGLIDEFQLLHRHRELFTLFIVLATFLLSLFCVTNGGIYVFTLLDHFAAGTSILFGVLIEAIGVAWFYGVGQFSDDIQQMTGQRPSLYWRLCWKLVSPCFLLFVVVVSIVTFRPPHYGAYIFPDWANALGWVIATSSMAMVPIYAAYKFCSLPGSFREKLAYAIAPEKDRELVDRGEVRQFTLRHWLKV
# D1 allo mod – allosterically modulates the human D1 dopamine receptor | P21728 | HEK293 D1, CRE-luciferase, dopamine EC30 potentiation; actives deviate in either direction | B-score at 10 µM | 5.9% of 58,000 active;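 active = luminescence count or its row- and column-corrected plate score outside the 99.7% band of the plate's sample wells, on either side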
# CD11b adhes enh – increases human CD11b/CD18 adhesion to fibrinogen; P05107+P11215; K562 CD11b/CD18 adhesion to fibrinogen, ATPlite luminescence; activation, % at 10 µM; 0.07% of 93,000 active;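 active = 10 µM primary screen giving 50% or more activity, confirmed by 40% or more on retest at that dose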
# Hits are given with their value; n = inactive; x = no result given.
SMILES,Pyk2 oligo antag,CD11b adhes inh,FAK blocker,DAT uptake mod,D1 allo mod,CD11b adhes enh
COc1cc(/C=N/N(C)c2ccccc2)ccc1O,-3.05,n,n,n,x,n
CCOC(=O)C1=C(c2ccccc2)NC(SCC(=O)Nc2ccccc2C)=C(C#N)C1c1ccco1 (configuration not stated),-3.7,n,n,n,n,n
C#C[C@]1(O)CCC2C3CCC4=Cc5oncc5CC4(C)C3CCC21C (some centres not stated),x,x,x,n,x,x
O=C1C(=O)N(CCCn2ccnc2)C(c2cccnc2)/C1=C(/O)c1ccc(Cl)cc1 (configuration not stated),x,x,x,x,n,x
Cc1cc(C)c(S(=O)(=O)N2CCC(C(=O)NCc3ccc(Cl)cc3Cl)CC2)c(C)c1,n,n,n,n,x,n
CC1(C)Nc2ccccc2N(CC(=O)N2CCCCC2)C1=O,n,n,n,1.4,n,n
N#C/C(=N\Nc1ccccc1Cl)C(=O)c1ccccc1,n,104,n,x,x,n
COc1ccc(COc2cc(-c3cccc(OC)c3)nc3ccc(NC(=O)c4cccnc4)cc23)cc1,x,x,x,2.67,x,x
CCC(Sc1nc(=O)cc(N)n1CCc1ccccc1)C(=O)Nc1cc(C)on1 (configuration not stated),x,n,n,n,-5.11,n
CCc1ccc(/C=C/C(=O)c2cc(Br)ccc(=O)c2O)cc1,n,74,n,n,x,n
O=C(NOC(=O)c1ccccc1Cl)c1cccs1,n,n,n,n,x,n
O=C(Nc1cccnc1)c1ccc(Oc2ccccc2)cc1,n,n,n,n,-6.38,n
c1ccc(-c2cc3c(N4CCOCC4)ncnc3s2)cc1,n,n,x,n,14,n
COc1ccc(N(C)C(=O)CCC(=O)Nc2ccc3nc(N4CCOCC4)cc(C)c3c2)c(OC)c1,n,n,n,3.2,n,n
CC(=O)c1sc(NC(=O)C2COc3ccccc3O2)nc1C (configuration not stated),x,x,n,n,-8.5,x
COc1ccc(/C=c2/sc3n(c2=O)C(c2ccccc2OC)C2=C(N=3)c3ccccc3CC2)cc1O (configuration not stated),n,n,n,n,x,169.1
CCOC(=O)Cn1nc(-c2ccccc2)nc1-c1ccccc1,n,n,n,n,-3.52,n
CNNCc1ccc(C(=O)NC(C)C)cc1,x,x,x,n,x,x
Cc1ccccc1Cc1c(C)nc2c(C(=O)NCc3ccco3)cnn2c1C,n,n,n,3.02,n,n
CC1=C(C(=O)Nc2ccccc2)C(c2sccc2C)n2nnnc2N1 (configuration not stated),x,n,n,n,x,n
CCn1c(SCC(=O)N2CCCc3ccccc32)nc2ccccc2c1=O,n,n,n,3.1,n,n
CCOC(=O)C1=C(C)NC(SCC(=O)Nc2cc(C)on2)=C(C#N)C1c1cccs1 (configuration not stated),n,n,n,n,-5.3,n
Cc1ccc(S(=O)(=O)Nc2nc3ccccc3nc2NCc2ccco2)cc1,n,x,n,n,n,x
CCOC(=O)C(=CNc1cccc(C)c1C)C(=O)OCC,n,x,n,6.1,x,x
CC1CCC(C(C)C)C(OC(=O)Cn2c(-c3ccccc3)[n+](C)c3ccccc32)C1 (configuration not stated),n,99,x,x,x,n
SMILES,Pyk2 oligo antag,CD11b adhes inh,FAK blocker,DAT uptake mod,D1 allo mod,CD11b adhes enh
O=C(COC(=O)C1CCN(C(=O)c2ccc(Cl)cc2)CC1)c1ccco1,n,n,n,n,n,n
COc1ccccc1-c1c(C(F)(F)F)oc2cc(OC(=O)c3ccc([N+](=O)[O-])cc3)ccc2c1=O,x,n,x,x,x,n
CN(C)S(=O)(=O)c1ccc(Cl)c(NC(=O)CSc2nc3ccccc3c(=O)n2CCCN2CCOCC2)c1,n,x,x,x,x,x
COc1ccc(CNc2nc(S(=O)(=O)c3ccccc3)c(Cl)s2)cc1OC,x,n,x,x,x,n
OCCn1c(-c2ccc3c(c2)OCO3)csc1=Nc1ccccc1,n,n,n,n,-3.38,n
C=CCOC(=O)C1=C[C@H](c2coc3ccccc3c2=O)C[C@H](OCCCCO)O1,x,x,x,n,x,x
CCOCCc1nnc(NC(=O)C(CC)c2ccccc2)s1 (configuration not stated),n,n,n,n,x,n
Cc1ccccc1-n1c(C)cc(/C=N/Nc2ccc([N+](=O)[O-])cn2)c1C,n,n,n,n,x,n
COc1cc(NC(=O)N[C@H](C(=O)O)C(C)C)cc(OC)c1,n,n,n,n,n,n
CCCCNCC(=O)Nc1sc(C)c(C)c1C(=O)OCC,n,x,n,n,x,x
COCC(C)n1c(-c2ccc3c(c2)NC(=O)CO3)csc1=Nc1ccc(OC(F)F)cc1 (configuration not stated),n,96,n,n,x,n
COc1ccc(CN2CC[C@H]3C=CC[C@@H](C(=O)Nc4ccc(Cl)c(C(F)(F)F)c4)[C@H]3C2=O)cc1OC,x,x,x,n,x,x
CCCCn1c(SCn2nnc3ccccc3c2=O)nc2cc(C(=O)OC)ccc2c1=O,x,n,x,x,n,n
Cc1cccc(S(=O)(=O)C(C#N)c2nc3ccccc3nc2N2CCOCC2)c1 (configuration not stated),n,58,n,n,n,n
Cc1cccc(C)c1NC(=O)NC1(C(=O)NCCCN2CCOCC2)CCCCC1,n,x,n,n,x,x
Cc1ccc2cccc(S(=O)(=O)Nc3ccc4c(c3)OCO4)c2n1,n,n,n,n,n,n
COc1ccc(-n2nc(C(=O)c3cccs3)cc(-c3nc4ccccc4[nH]3)c2=N)cc1,-3.3,x,n,x,x,x
CCCCOc1ccc(CNC(=O)NS(=O)(=O)c2ccc(OCC)cc2)cc1,n,n,n,-9.07,x,n
Cc1ccc2nc(NCCCO)nc(-c3ccccc3)c2c1,n,n,n,3.1,x,n
CC(C)N(CCNS(=O)(=O)c1ccc(Cl)cc1)C(C)C,n,n,n,3,x,n
CCc1[nH]nc2c1C1(CCN(C(=O)OCc3ccccc3)CC1)C(C#N)=C(N)O2,n,x,n,n,n,x
CC(=O)N(C(C)=O)C1=C(C#N)C2(CCCCC2)Cc2ccccc21,n,n,n,n,x,n
CC12CCC(C(=O)N(CC(O)CN3CCCCC3)C1=O)C2(C)C (configuration not stated),n,n,n,n,x,n
NC(=O)C1(N2CCCCC2)CCN(Cc2ccccc2Cl)CC1,n,n,n,n,n,n
CC(=O)n1nc(-c2cccnc2)nc1N,n,n,n,n,x,n
SMILES,Pyk2 oligo antag,CD11b adhes inh,FAK blocker,DAT uptake mod,D1 allo mod,CD11b adhes enh
C=C(C)C1(O)OC(=O)C=C1OC (configuration not stated),x,x,x,n,x,x
COCCNC(=O)CCCCCNS(=O)(=O)c1ccc(C)cc1,n,n,n,n,n,n
CCOC(=O)CSc1nnc(Cc2ccccc2)n1Cc1ccco1,n,n,n,n,n,n
COc1ccc(CCNC(=O)CSc2nc3cc(Cl)ccc3o2)cc1OC,n,n,n,n,x,n
CCOC(=O)c1c2c(n(C)c1C)C(=O)C(=O)c1ccc(Br)cc1-2,-3.52,x,40.3,n,x,x
COc1ccc(Cc2nc(C(=O)Nc3ccccc3)cs2)cc1,n,88.3,n,n,x,n

# From PubChem BioAssay
